DT40 TDP1 no CPT: qHTS for Inhibitors of human tyrosyl-DNA phosphodiesterase 1 (TDP1): qHTS in cells in absence of CPT. DT40 Tdp1-/- hTDP1 cells, no CPT, ATP luminescence, 48 h. Potency, µM (highest dose often 46.2 µM), for the others: at the top dose activity change, negative = growth inhibition, usual class: inhibitors. 420,000 tested, 15% active. AID 686978, 2013; note: potency is the fitted concentration of half-maximal effect; % is set by controls: 0 for no effect and ±100 for the full control effect; nearly all actives have a fitted effect of over 55% in size
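Chicken DT40 Tdp1-/- cells stably complemented with human TDP1 were seeded at 400 cells/well with DMSO in place of 20 nM camptothecin. After compound pinning, cells grew at least 48 hr at 37 °C; viability read by CellTiter-Glo luminescence.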
MCF10A rerep: A quantitative high throughput screen for small molecules that induce DNA re-replication in MCF 10a normal breast cells | MCF 10A DNA re-replication, Hoechst nuclear intensity, 48 h | Potency, µM (top dose mostly 46.1 µM), for inactives: top-dose activity, positive = re-replication, actives largely listed as activators | 350,000 tested, 2.9% active; note: potency is the fitted concentration of half-maximal effect; % of control where 0% means no effect; nearly all actives have a fitted effect of over 50% in size
Chronic BCR inh: qHTS Assay to Find Inhibitors of Chronic Active B-Cell Receptor Signaling | Potency, µM (doses to about 46.1 µM), inactives show at the top dose activity change, negative = inhibition, usual class: inhibitors | 340,000 tested, 0.05% active | ABC-DLBCL IkBa-CBG/CBR reporter, luminescence ratio, 4 h; active = well fitted inhibition curve with a large enough effect in the signal ratio, with a control signal flat, not every such curve was filed as active; inconclusive = small, poorly fitted or top-dose-only effect, or effect the other way, or a change in a side signal; the % refers to the signal ratio;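 note: potency is the fitted concentration of half-maximal effect; plate controls were basal doxycycline-induced cells for no effect and cells given 10 µM MG132 for full effect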
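Compounds up to 46 uM were incubated four hours with TMD8 cells whose green CBG68 luciferase is fused to IkappaBalpha; red CBR luminescence normalised the signal, and concentration-effect curves were fitted to fusion, red and ratio data.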
DT40 TDP1 CPT: qHTS for Inhibitors of human tyrosyl-DNA phosphodiesterase 1 (TDP1): qHTS in cells in presence of CPT; chicken DT40 Tdp1-/-;hTDP1 cells + 20 nM CPT, ATP luminescence, 48 h; Potency, µM (titrated, usually from 46.2 µM), without a hit: at the top dose activity change, negative = growth inhibition, usual class: inhibitors; 420,000 tested, 12% active; note: potency is the fitted concentration of half-maximal effect; % is set by controls: 0 for no effect and ±100 for the full control effect; nearly all actives have a fitted effect of over 55% in size
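Chicken DT40 Tdp1-/- cells stably complemented with human TDP1 were seeded at 400 cells/well in medium containing 20 nM camptothecin, exposed to pin-transferred compounds, and grown at 37 °C for at least 48 hr. Viability was read as ATP luminescence.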
IL1B secr inh: qHTS for Inhibitors of Inflammasome Signaling: IL-1-beta AlphaLISA Primary Screen | AID 743279, 2014 | activity change, % at 57.5 µM | THP-1 LPS/ATP IL-1B secretion, AlphaLISA, 16 h; hits give low values | 360,000 tested, 4.7% active; in the data active = activity change below about -50%; inconclusive = mostly about -30% to -49%; note: % is set by controls: 0 for no effect and ±100 for the full control effect
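THP-1 cells pretreated 1 hr with compounds (up to 57.5 uM final), then stimulated with LPS (250 ng/mL final) plus ATP (1.25 mM final); secreted IL-1B measured by AlphaLISA after 16 hr, decreased signal indicating inhibition.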
SW480 rereplic: A quantitative high throughput screen for small molecules that induce DNA re-replication in SW480 colon adenocarcinoma cells. 340,000 tested, 1.8% active. Potency, µM (titrated, usually from 46.1 µM), inactives show at the top dose re-replication activation, usual class: activators. SW480 DNA re-replication, Hoechst DNA content imaging, 48 h; note: potency is the fitted concentration of half-maximal effect; % of control where 0% means no effect; nearly all actives have a fitted effect of over 55% in size
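DNA re-replication was detected as more nuclei of elevated Hoechst intensity after 48 hr exposure to compound (23 nL pinned per well of 250 cells).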
Active calls of the source: *; [ ] = another dose, or the depositor's remark. Rows were chosen to be rich in hits. Some 19% of all compounds tested hit in one or more screens of this group. Unless noted, calls come from the whole dose curve; as a rule, active = well fitted curve in the direction sought with a large enough effect; inconclusive = small, poorly fitted or top-dose-only effect, or another doubt; inactive = no such curve, though single readings can be large; an effect the other way counts as inactive or inconclusive.

`CNC(=O)c1c(NC(=O)c2ccc(S(=O)(=O)N3CCCCC3)cc2)sc2c1CCN(C(C)C)C2` gave DT40 TDP1 no CPT inconclusive, MCF10A rerep 28%, Chronic BCR inh -11%, DT40 TDP1 CPT inconclusive, IL1B secr inh 33 and SW480 rereplic inconclusive.
`Cc1csc2nc(SCC(=O)N3CCN(c4ccccc4)CC3)[nH]c(=O)c12` gave DT40 TDP1 no CPT inconclusive, MCF10A rerep 11%, Chronic BCR inh inconclusive, DT40 TDP1 CPT inconclusive, IL1B secr inh 39 and SW480 rereplic inconclusive.
Cc1ccc(-c2cc(C(F)(F)F)n3nc(C(=O)NCCCn4ccnc4)cc3n2)cc1C was read as DT40 TDP1 no CPT inconclusive, MCF10A rerep 15µM*, Chronic BCR inh inconclusive, DT40 TDP1 CPT -19%, IL1B secr inh -10 and SW480 rereplic inconclusive.
`CN(C)P(=O)(Nc1cccc2ccccc12)Nc1cccc2ccccc12` gave DT40 TDP1 no CPT 9.2µM*, MCF10A rerep 29%, Chronic BCR inh -1%, DT40 TDP1 CPT 8.2µM*, IL1B secr inh 0 and SW480 rereplic -1%.
For O=C(NC1CCCCC1)C1c2ccccc2OCC(=O)N1Cc1ccco1 (centres undefined) the results were DT40 TDP1 no CPT -15%, DT40 TDP1 CPT -19% and IL1B secr inh 0.
Screening COc1ccc2c(c1)c(=O)c(S(=O)(=O)c1ccc(Cl)cc1)cn2Cc1cc(C)ccc1C returned DT40 TDP1 no CPT inconclusive and DT40 TDP1 CPT -21%.
Screening CCn1c2nc(SCCN3CCOCC3)nnc2c2cc(C)cc(C)c21 returned DT40 TDP1 no CPT inconclusive, MCF10A rerep 14%, Chronic BCR inh inconclusive, DT40 TDP1 CPT 16µM*, IL1B secr inh 0 and SW480 rereplic -5%.
Screening COc1ccccc1/C=C/c1ccc2ccccc2n1 returned DT40 TDP1 no CPT 16µM* and DT40 TDP1 CPT inconclusive.
For C=CCc1cccc2cc(C(=O)Nc3ccc(S(=O)(=O)Nc4nnc(CC)s4)cc3)c(=O)oc12 the results were DT40 TDP1 no CPT -22%, MCF10A rerep inconclusive, Chronic BCR inh -4%, DT40 TDP1 CPT -13%, IL1B secr inh 9 and SW480 rereplic -1%.
For O=C(NCc1ccccc1C(F)(F)F)C1CC(c2ccccc2[N+](=O)[O-])=NO1 (centres undefined) the results were DT40 TDP1 no CPT -32%, MCF10A rerep 4%, Chronic BCR inh inconclusive, DT40 TDP1 CPT -22%, IL1B secr inh 0 and SW480 rereplic -40%.
Screening O=C(CSC1=NC2(CCCCC2)N=C1c1ccccc1)Nc1ccc2c(c1)OCCO2 returned DT40 TDP1 no CPT inconclusive, MCF10A rerep inconclusive, Chronic BCR inh 1%, DT40 TDP1 CPT inconclusive, IL1B secr inh -80* and SW480 rereplic inconclusive.
`Cc1ccc(S(=O)(=O)N2CCCC2C(=O)NCCc2ccccc2)cc1` (centres undefined) gave DT40 TDP1 no CPT 15µM*, MCF10A rerep 0%, Chronic BCR inh 4%, DT40 TDP1 CPT -14%, IL1B secr inh -3 and SW480 rereplic -11%.
CCCc1ccc2oc(C(=O)N3CCN(C4CCS(=O)(=O)C4)CC3)c(C)c2c1 (centres undefined) was read as DT40 TDP1 no CPT inconclusive, MCF10A rerep 0%, Chronic BCR inh -22%, DT40 TDP1 CPT -10%, IL1B secr inh -5 and SW480 rereplic -9%.
Screening O=C(COC(=O)/C=C/c1ccc(C(F)(F)F)cc1)NC1CCS(=O)(=O)C1 (centres undefined) returned DT40 TDP1 no CPT 21µM*, MCF10A rerep -7%, Chronic BCR inh 4%, DT40 TDP1 CPT inconclusive, IL1B secr inh -1 and SW480 rereplic inconclusive.
Screening COc1ccc2c(c1)c1c(c(=O)n(CCc3ccccc3)c(=O)n1Cc1ccccc1)n2C returned DT40 TDP1 no CPT -8% and DT40 TDP1 CPT -2%.

Bioassay records deposited in PubChem BioAssay by National Center for Advancing Translational Sciences (NCATS).
